Bioassay records as filed in PubChem.
D1 potentiator: enhances dopamine response at the human D1 receptor; P21728; HEK293 TREx D1 cells, calcium flux, dopamine EC20 potentiation; potentiation, % at 10 µM; 0.036% of 360,000 active; in the data active = potentiation above about 30%; also: 0% is about no effect
D3 antag: blocks the human D3 dopamine receptor | D3R cells, DiscoveRx beta-arrestin luminescence, antagonist mode; stronger effect = lower value | max response, negative = inhibition, % | 2.5% of 360,000 active; in the data active = max response below about -50%; inconclusive = no clear call, values can overlap the other calls; also: % is scaled to controls: 0 for no effect and ±100 for the full control effect
Target sequence (P35462 whole entry, looked up): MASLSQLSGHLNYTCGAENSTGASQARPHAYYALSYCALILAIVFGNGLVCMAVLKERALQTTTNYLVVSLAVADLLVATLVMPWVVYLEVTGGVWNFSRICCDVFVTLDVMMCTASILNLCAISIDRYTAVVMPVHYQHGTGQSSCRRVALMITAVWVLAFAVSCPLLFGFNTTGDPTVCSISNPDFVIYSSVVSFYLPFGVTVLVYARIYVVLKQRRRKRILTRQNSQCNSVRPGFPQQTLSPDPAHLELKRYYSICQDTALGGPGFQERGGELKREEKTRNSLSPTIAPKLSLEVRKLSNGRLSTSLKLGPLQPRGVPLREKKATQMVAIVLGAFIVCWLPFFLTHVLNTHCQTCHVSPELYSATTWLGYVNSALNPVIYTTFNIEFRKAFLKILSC
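Cells plated overnight at 1500 cells/well, then exposed to library compounds with dopamine controls for 90 minutes at 37 degrees C. DiscoveRx reagent added for 30–60 minutes at room temperature; luminescence read, quantitative HTS format.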
D1 antagonist: antagonists of human D1 dopamine receptor. P21728. HEK293 TREx D1 cells, calcium flux, dopamine EC80; stronger effect = lower value. activity change, negative = inhibition, % at 10 µM. 3.2% of 360,000 active; in the data active = activity change below about -30%; also: % is scaled to controls: 0 for no effect and ±100 for the full control effect
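Tetracycline-induced HEK293 T-REx cells with force-coupled D1 receptor were loaded with a no-wash calcium dye. Compound was added after a 10 s baseline and read kinetically for 180 s; EC80 dopamine was then added and calcium flux followed another 180 s.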
D1 ag: activates the human D1 dopamine receptor; activation, % at 2 µM; AID 504660; HEK293 T-REx D1 cells, calcium flux, agonist mode; P21728; 1% of 360,000 active; in the data active = activation above about 30%; also: 0% is about no effect
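Agonism was scored from calcium flux recorded over 180 s (1 read/s) after pintool compound addition, following a 10-cycle baseline. Cells were inducible force-coupled HEK293 TREx D1, plated overnight at 30 C and loaded with no-wash calcium dye.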
D3 ag: agonists of human D3 dopamine receptor | P35462 | D3R DiscoveRx beta-arrestin cells, luminescence, 90 min | max activation, % | 0.58% of 410,000 active | AID 652048; in the data active = max activation above about 30%; also: 0% is about no effect
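Agonist mode: compounds and dopamine controls were applied to plated cells for 90 min at 37 degrees C after an overnight attachment at 1500 cells/well. Luminescent read-out followed 30 - 60 minutes at room temperature with DiscoveRx detection reagent.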
Active calls of the source: *; ? = inconclusive; nt = no result shown; ! = a repeat was not active. An excerpt weighted towards active compounds, which were near 6% of everything screened.

SMILES	D1 potentiator	D3 antag	D1 antagonist	D1 ag	D3 ag
O=C(Nc1ccccc1)c1[nH]ncc1[N+](=O)[O-]	-2	-63*	-5	4	2
O=C(NC1CCCC1)c1cc(=O)[nH]c2ccccc12	-1	-15	-3	3	33*
COc1ccc(OC)c(CCNc2ncnc3onc(-c4ccc(Cl)cc4)c23)c1	0	nt	-3	11	0
Cn1c(C(=O)NCCN2CCN(Cc3ccccc3)CC2)cc2c(=O)n(C)c3ccccc3c21	-5	-93*	-5	2	-14
Fc1ccc(-c2ccc(CNCCSc3nnnn3-c3ccccc3)o2)cc1	2	nt	7	34*	-22
CCC[C@@]1(CCc2ccccc2)CC(O)=C([C@H](CC)c2cccc(NS(=O)(=O)c3ccc(C(F)(F)F)cn3)c2)C(=O)O1	nt	nt	nt	nt	5
CC(C)n1nnnc1-c1cccc(Cl)c1	15	-51*	-1	2	8
COc1ccc([C@]23Cc4cc(OC)c(OC)cc4C(O2)c2c(cc(C)n(Cc4ccccc4)c2=O)O3)cc1	0	nt	0	2	nt
COCCNC(=O)c1c(CSc2ccccc2)noc1C(=O)NCc1ccccc1	-1	10	12	5	6
Cc1ccccc1NC(=O)Nc1nnc([C@@H]2C[C@H](O)[C@@H](CO)O2)s1	nt	0	nt	nt	54*
O=C(CCNC(=O)c1ccco1)Nc1cccc(Br)c1	-2	16	-30*	2	-6
COc1ccccc1NC(=O)NNC(=O)c1cc2ccccc2cc1O	-11	-24	-34*	17	-11
O=S(=O)(c1ccccc1)N1CCN(C(=S)NCCCN2CCOCC2)CC1	5	-12	-46*	0	-10
CN1CCN(C(CNC(=O)C(=O)Nc2ccc(Cl)cc2)c2cccnc2)CC1 (configuration not stated)	-2	nt	16	17	-5
CCN1CCc2c(sc(NC(=O)c3ccc(S(=O)(=O)N(C)c4ccccc4)cc3)c2C(=O)NC)C1	7	18	5	175*	-7
COc1cccc(OC)c1OCCCNC1CCCC1	-2	-55*	17	3	-23
CC1CCN(CC(O)COc2cccc(F)c2)CC1 (configuration not stated)	nt	-57*	-8	3	-22
COc1cc(/C=C2\SC(=S)N(Nc3ncc(C(F)(F)F)cc3Cl)C2=O)ccc1O	-1	?	9	97*	-6
CCCn1c(=O)c2ccccc2n2c(SCCOc3ccc(Cl)cc3)nnc12	-10	-50*	15	0	-1
Cc1ccc(NC(=O)c2ccc(CN3CCc4ccccc4C3)cc2)cc1	-4	-85*	-33*	4	-11
O=C(C[C@H]1C/C=C\C[C@H](Cc2ccc(F)cc2)C(=O)O[C@@H](c2ccccc2)CNC1=O)N[C@H](CO)Cc1ccccc1	nt	20	nt	nt	43*
CC(C)CCN1CCN(CCCc2ccccc2)CC1CCO (configuration not stated)	-1	-15	-4	0	-15
CC1=C(C#N)c2nc(N)c(C#N)c(C)c2/C1=C\c1ccc(C)cc1	-5	nt	-8	3	nt
CCCC(=O)n1nc(-c2cccnc2)nc1NCc1ccccc1	-4	33	-42*!	1	-1
CC1CCc2c(cc(-c3ccccc3)n2-c2ccc(C(=O)NC(C)C)cc2)C1 (configuration not stated)	-5	nt	-39*	7	-14
SMILES	D1 potentiator	D3 antag	D1 antagonist	D1 ag	D3 ag
CCOc1c(Cl)cc(CNc2ccc(S(N)(=O)=O)cc2)cc1OC	-8	4	-41*	20	1
O=C(CSc1nnc(CNC(=O)c2ccccc2)o1)c1ccc(Cl)cc1	-7	18	-43*	13	3
Cc1ccc(OCC(=O)Nc2ccc(C(=O)OCc3cc(=O)n4nc(C5CC5)sc4n3)cc2)cc1	-1	nt	-5	-1	-6
CC(C)(C)NC(=O)Cn1cc(S(=O)(=O)Cc2ccc(F)cc2)c2ccccc21	-1	nt	6	2	1
COC(=O)c1cc(Nc2cc(C)c3ccc(O)cc3n2)cc(C(=O)OC)c1	-2	10	2	1	-10
CC(=O)c1ccc(OC2(C)CCN(Cc3ccc4ccccc4c3)C2)cc1 (configuration not stated)	nt	-30	nt	nt	-26
Clc1cccc(-c2ccc3ncnc(NCc4cccs4)c3c2)c1	2	nt	-26	0	nt
CCOc1ccc(NC(=O)Nc2nc(SCC)ns2)cc1	-6	30	-41*	27	1
CC1CCN(S(=O)(=O)c2ccc3nc(NCc4ccccc4)ccc3c2)CC1	-7	nt	-17	7	8
CCN(CCCNC(=O)c1cc2c(=O)n(C)c3ccccc3c2s1)Cc1ccccc1	-2	nt	-36*	-1	-11
COC(=O)c1scc(C)c1NC(=O)Nc1ccccc1	4	33	3	1	-12
CCOC(=O)Cn1c(=O)n(CC2CCCO2)c2nc(-c3cccc(C)c3)nc(C(N)=O)c21 (configuration not stated)	1	nt	14	3	4
COc1ccc(NC(=O)CC2C(=O)N(c3ccc(F)cc3)C(=O)N2Cc2ccco2)cc1 (configuration not stated)	-1	nt	-6	-1	7
CC1CCCC(C)N1CCCNC(=O)c1ccc2c(c1)NC(=O)c1ccccc1S2 (configuration not stated)	-8	-18	-7	3	0
Cc1ccc(C(=O)C2CCN(CC(=O)N3CCN(c4ccc(F)cc4)CC3)CC2)cc1	-4	?	-31*	5	-29
O=[N+]([O-])c1ccc(Nc2ccc(Cl)cc2)nc1	1	-25	6	2	6
Cc1cc(C)c(OCCN(C)C)c(Cl)c1	0	?	-38*	0	-32
O=C(NCc1ccc(Cl)cc1)c1ccc(-c2ccccc2C(F)(F)F)o1	-3	?	-39*	33*	-26
O=C(NCc1ccccc1Cl)c1ccc2c(c1)NC(=O)C(CS(=O)(=O)Cc1ccc(Cl)cc1)N2 (configuration not stated)	0	nt	3	-4	-10
Cc1ccc(-c2nc3ccccc3[nH]2)cc1NC(=S)NC(=O)c1ccccc1Br	-2	-51*	-10	0	-6
